High-throughput results: PubChem, several laboratories
Sampled rows, rich in hits. Any-hit rate of the full collection: about 2.4%.
HTR2A ag: activates the mouse 5-HT2A serotonin receptor; P35363; CHO-K1 mHTR2A beta-arrestin complementation, luminescence; percent of 30 µM serotonin response; activation, % at 7.6 µM; 360,000 tested, 0.66% active; AID 624169;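 active means activation above a run cutoff, the mean activation of all tested compounds plus 3 SD, cut at about 14% in these data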;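 further: 0% = plate median of compound wells and 100% = 30 µM serotonin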
NOD2-RIPK2 inh: inhibitors of human NOD2-RIPK2 interaction; CHO BLA complementation NOD2-RIPK2, CCF4 ratio; inhibition, % at 4.98 µM; 360,000 tested, 0.38% active; AID 624267; in the data active means inhibition above about 21%;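 further: 0% = vehicle only and 100% = reference blocker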
Target sequence (O43353 whole entry, looked up): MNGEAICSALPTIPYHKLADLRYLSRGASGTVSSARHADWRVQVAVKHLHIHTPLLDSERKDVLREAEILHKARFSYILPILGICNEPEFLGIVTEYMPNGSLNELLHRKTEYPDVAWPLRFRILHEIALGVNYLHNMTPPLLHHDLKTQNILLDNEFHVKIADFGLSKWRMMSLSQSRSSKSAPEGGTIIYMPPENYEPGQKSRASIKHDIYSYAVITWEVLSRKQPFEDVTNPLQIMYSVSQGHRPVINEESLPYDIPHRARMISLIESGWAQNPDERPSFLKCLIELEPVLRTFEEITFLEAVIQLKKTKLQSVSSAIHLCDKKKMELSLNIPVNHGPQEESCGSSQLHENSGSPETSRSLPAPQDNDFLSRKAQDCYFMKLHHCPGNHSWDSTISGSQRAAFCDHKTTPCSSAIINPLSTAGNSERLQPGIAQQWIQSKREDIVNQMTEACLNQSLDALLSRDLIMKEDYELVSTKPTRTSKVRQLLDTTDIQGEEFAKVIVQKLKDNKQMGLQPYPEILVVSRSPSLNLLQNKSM
ABHD5 PLIN5 PPI: blocks binding of human ABHD5 to perilipin-5; Q00G26+Q8WTS1; Split G. princeps luciferase complementation, luminescence, 4 h; inhibition, % at 4 µM; 360,000 tested, 0.78% active; AID 602281;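 active means inhibition above the mean inhibition across every tested compound plus 3 SD, cut at about 22% in these data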;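 further: 0% = DMSO only wells and the 100% control is not disclosed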
TLR9-MyD88 block: inhibitors of human TLR9-MyD88 binding; Q9NR96+Q99836; CHO BLA complementation TLR9-MyD88, CCF4 FRET ratio; inhibition, % at 4.98 µM; 340,000 tested, 0.21% active; AID 504734;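 active means inhibition above the mean over all tested compounds plus 3 SD, cut at about 21% in these data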;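 further: 0% = DMSO only wells and 100% = clavulanate BLA inhibitor control wells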
TLR4-MyD88 BLA: blocks binding of human TLR4 to MyD88. inhibition, % at 8.4 µM. HeLa CL3-4 TLR4/MyD88 BLA complementation, FRET ratio. 200,000 tested, 0.18% active. O00206+Q99836; in the data active means inhibition above about 25%;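 further: 0% = vehicle and 100% = reference inhibitor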
CRFR2-BP antag: CRF-BP/CRF-R2 complex antagonism; AID 588475; inhibition, % at 11.8 µM; HEK293 CRF-R2/CRF-BP, CRF-induced calcium fluorescence; 350,000 tested, 0.59% active;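 active means inhibition of the ligand-induced calcium signal above about 50% at the single tested concentration, limit read from the data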
TLR9-MyD88 conf: TLR9-MyD88 interaction inhibition, confirmation; inhibition, % at 4.98 µM; 680 tested, 51% active; shares compounds with TLR9-MyD88 block; CHO TLR9/MyD88 BLA complementation, CCF4 FRET ratio; AID 540250;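 active means mean inhibition across three repeats above about 21% taken from the earlier screen, limit read from the data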;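 further: blue over green emission ratio reports constitutive TLR9 MyD88 association via BLA complementation; 0% = DMSO vehicle wells and 100% = clavulanate BLA inhibitor wells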
BLA counter-1: non-selective beta-lactamase inhibitors in TLR9-MyD88 counter-screen | shares compounds with TLR9-MyD88 block | CHO-BLA cells, CCF4 FRET ratio, BLA reporter | inhibition, % at 4.98 µM | 680 tested, 7% active;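 active means mean inhibition above a 50% cutoff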;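 further: counterscreen of TLR9-MyD88 hits on CMV-driven BLA in CHO-K1 cells; 0% = DMSO alone and 100% = clavulanate blocking BLA; higher means less blue over green ratio so more BLA blockade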
TLR9 CHO cytotox: counter-screen for TLR9-MyD88 inhibitors: cytotoxicity in CHO cells; shares compounds with TLR9-MyD88 block; luminescence; inhibition, % at 4.98 µM; 680 tested, 39% active; AID 588336; in the data active means inhibition above about 11%
ABHD5-PLIN5 conf: ABHD5-PLIN5 interaction inhibition, confirmed | shares compounds with ABHD5 PLIN5 PPI | biochemical ABHD5-PLIN5 interaction, luminescence | inhibition, % at 4 µM | 2,200 tested, 67% active | AID 651612; in the data active means inhibition above about 23%;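 further: 0% = DMSO vehicle wells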
HNF4 split-luc: active in HNF4 split-luciferase counter-screen for ABHD5-PLIN5 inhibitors | HNF4 dimerization, luminescence, biochemical | inhibition, % at 4 µM | shares compounds with ABHD5 PLIN5 PPI | 2,200 tested, 77% active;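 active means mean inhibition across replicate wells exceeding the computed hit threshold, cut at about 13% in these data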;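 further: light from luciferase halves that rejoin when HNF4 fusion proteins dimerize; 0% = DMSO only wells and the 100% control is not given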
NOD2 RIPK2 conf: confirmation of human NOD2-RIPK2 interaction inhibitors; shares compounds with NOD2-RIPK2 inh; CHO cells, NOD2-RIPK2 BLA complementation, CCF4 FRET; inhibition, % at 4.98 µM; 1,200 tested, 70% active;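 active means mean inhibition across replicates above a set limit taken from the earlier primary screen, cut at about 21% in these data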;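 further: 0% = DMSO-only wells and the high end = clavulanate BLA-blocked wells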
BLA counter-2: counter-screen for NOD2-RIPK2 interaction inhibitors: BLA reporter | shares compounds with NOD2-RIPK2 inh | CHO BLA reporter, CCF4 FRET ratio, counterscreen | inhibition, % at 4.98 µM | 1,200 tested, 57% active | AID 624371;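 active means mean inhibition above the low-control mean inhibition plus three low-control SD, cut at about 11% in these data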;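 further: 0% = DMSO only wells and 100% = clavulanate high control wells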
* hit, by the source's call; nt = no result given.

SMILES	HTR2A ag	NOD2-RIPK2 inh	ABHD5 PLIN5 PPI	TLR9-MyD88 block	TLR4-MyD88 BLA	CRFR2-BP antag	TLR9-MyD88 conf	BLA counter-1	TLR9 CHO cytotox	NOD2 RIPK2 conf	BLA counter-2	others
CCN(CC)CCN(C)C(c1cc2ccccc2o1)c1nnnn1C(C)(C)C (stereo not drawn)	1	-16	4	nt	nt	nt	nt	nt	nt	nt	nt
Cc1cccc(N2C(=O)c3cccc4c(N)ccc(c34)C2=O)c1	11	35*	5	32*	nt	-219	19	20	1	37*	44*
O=C(N/N=C\c1c(O)ccc2ccccc12)c1cncc(Br)c1	-11	11	3	23*	nt	-113	18	15	60*	nt	nt
CC(=O)N1N=C(c2cccs2)CC1c1ccc(Br)cc1 (stereo not drawn)	-4	-12	-2	-10	nt	-5	nt	nt	nt	nt	nt
COc1ccc(NC(=O)c2cc(-c3cc(F)ccc3OC(C)C)n[nH]2)c(C)c1	-7	2	-4	nt	nt	nt	nt	nt	nt	nt	nt
Cc1ccc(C(=O)N/C(=C/c2ccc(-c3ccc([N+](=O)[O-])cc3)o2)C(=O)NCCCN(C)C)cc1	-5	48*	16	41*	nt	-24	33*	28	6	57*	55*
CC[C@H](C)[C@@H](CO)NC(=O)[C@H]1O[C@@H](n2ccc(N)nc2=O)[C@H](O)[C@@H]1O	-1	-1	-5	nt	nt	nt	nt	nt	nt	nt	nt
O=C(C#Cc1ccccc1)c1ccco1	10	78*	39*	30*	nt	-14	48*	13	97*	83*	18*	ABHD5-PLIN5 conf=54*;HNF4 split-luc=107*
Cn1ccnc1Sc1cc(NCCCO)c([N+](=O)[O-])c2nonc12	-6	27*	26*	13	4	12	nt	nt	nt	31*	8	ABHD5-PLIN5 conf=29*;HNF4 split-luc=95*
CCOC(=O)C1CCCN(C(=O)Cn2cnc3c2c(=O)n(C)c(=O)n3C)C1 (stereo not drawn)	4	-11	-1	-7	6	0	nt	nt	nt	nt	nt
COC(=O)c1c(-c2ccc(N(C)C)cc2)sc2ccc(OC)cc12	0	38*	-2	28*	nt	-5	35*	42	2	49*	66*
O=C(CN1C(=O)NC2(CCCCC2)C1=O)Oc1ccc2c(C(F)(F)F)cc(=O)oc2c1	9	67*	-12	43*	nt	-2	36*	40	-2	63*	67*
O=C1Nc2ccc(Br)cc2C12NNc1ccccc1O2 (stereo not drawn)	-9	36*	5	33*	21	-9	26*	21	0	35*	47*
CNC(=O)c1nnsc1S(=O)c1ccc(Cl)cc1 (stereo not drawn)	-2	57*	67*	46*	7	20	51*	4	97*	54*	28*	ABHD5-PLIN5 conf=85*;HNF4 split-luc=104*
O=c1c(Cl)c(Cl)cnn1Cc1nnc(-c2ccccc2Br)o1	-2	27*	15	21*	11	-220	29*	14	101*	46*	11*
